Source: PubChem BioAssay AID463173 (ICCB-Longwood Screening Facility, Harvard Medical School, 2010)
Among all 52,000 compounds or so, about 4,300 (8.3%) were called active. No stated cut-off is given here; in the data, active means survival mostly below about 52% (no sharp cut-off); inactive means mostly above about 56%. What follows is part of a selection rich in actives, with near analogues and random picks from the rest.

system: DeltatarO mutant; experiment: growth inhibition of S. aureus wild type versus tarO mutant, primary screen, teichoic acid synthesis inhibitors, RN4220, OD600 (AID 463173); conditions: OD600, 18 h, stronger effect = lower value, screened at 18.75 µg/mL (by protocol)

Compound	survival
Cc1ccc(NC(=O)C2CCN(c3nnc(C)c4c(C)n(-c5ccccc5)nc34)CC2)cc1Cl	71% (inactive)
COc1ccc(C2c3c(oc4ccccc4c3=O)C(=O)N2Cc2ccc3c(c2)OCO3)cc1 (centres undefined)	71% (inactive)
CCCn1c(SCC(O)c2ccccc2)nc2ccccc21 (centres undefined)	86% (inactive)
O=C(Nc1ccc(C(=O)OCc2cc(=O)n3c4c(sc3n2)CCCC4)cc1)c1ccc(F)cc1	101% (inactive)
O=C(Nc1ccccc1C(=O)OCc1cc(=O)n2c3c(sc2n1)CCCC3)c1ccccc1	107% (inactive)
COc1ccc(-c2cc3c(=O)n(CC(=O)Nc4cc(C)ccc4C)ccn3n2)cc1	88% (inactive)
CN(C)c1ccc(/C=C/c2nc(-c3ccccc3O)n(-c3ccccc3)n2)cc1	42% (active)
CCc1ccc(-n2c(=O)c3c(C)c(C(=O)N(C)C)sc3n(Cc3cccc(C)c3)c2=O)cc1	99% (inactive)
CCc1c(C)c2ccc(O)c(CN3CCN(c4cc(Cl)ccc4C)CC3)c2oc1=O	54% (inactive)
CCCCOc1ccc(C(=O)N2CCN(CCc3ccccn3)CC2)cc1	51% (inactive)
COc1cc(NC(=O)Cn2nc(C(F)(F)F)c3c2CCCC3)c(OC)cc1Cl	78% (inactive)
CCOc1ccc(CNCc2c(C(=O)O)c(C)n(Cc3c(F)cccc3Cl)c2C)cc1OC	56% (inactive)
Cc1cccc(-c2nc(SCC(=O)Nc3cccc(C(F)(F)F)c3)n3[nH]c(=O)cc3n2)c1	0% (active)
Cc1oc(-c2cccc(Cl)c2)nc1CN1CCCC(C(=O)NCCc2ccc(Cl)cc2)C1 (centres undefined)	-6% (active)
O=C(NCc1ccc(Cl)cc1)c1cc2ccc3cccnc3c2[nH]1	58% (inactive)
Cc1ccc(Nc2c(-c3ccc(C)s3)nc3ccccn23)cc1	31% (active)
COc1ccc(CCn2c3c(c(=O)[nH]c2=O)C(NC(=O)c2ccccc2OC)(C(F)(F)F)C(=O)N3)cc1OC (centres undefined)	81% (inactive)
Cc1cc(C)cc(NC(=O)CSc2nc3ncccc3[nH]2)c1	76% (inactive)
COc1cc(/C=C/c2nc(C#N)c(NC(C)c3ccccc3)o2)cc(OC)c1OC (centres undefined)	40% (active)
COc1cccc(NC(=O)N(Cc2c[nH]c3ccccc23)C2CCCCCC2)c1	46% (inactive)
CCS(=O)(=O)c1c(Nc2cc(C)ccc2C)sc(C(=O)c2ccccc2)c1N	90% (inactive)
Cc1ccc(C)c(NC(=O)CN2C(=O)c3cccnc3Oc3ccc(C)cc32)c1	80% (inactive)
CCCN1CCN(C(=O)Cn2ncc3c4ccccc4n(Cc4cccc(Cl)c4)c3c2=O)CC1	72% (inactive)

Compound	survival
CS(=O)(=O)N1CCSC1c1ccc(Cl)cc1Cl (centres undefined)	109% (inactive)
Cc1cccc(Cn2c(=O)n(-c3cc(C)cc(C)c3)c(=O)c3oc4ccccc4c32)c1	71% (inactive)
Clc1ccc(CNc2nc3ccccc3c3nc(-c4cccnc4)nn23)cc1	80% (inactive)
O=C(c1ccccc1)n1nc(-c2ccco2)nc1NCc1cccs1	81% (inactive)
CCc1cccc(CC)c1NC(=O)Cc1csc(C)n1	42% (active)
Cc1cccc(OCc2ccc(-c3nc(C#N)c(NCc4cccnc4)o3)o2)c1	79% (inactive)
Cc1ccc(C(=O)NCC(c2ccco2)S(=O)(=O)c2ccc(Cl)cc2)cc1C (centres undefined)	55% (inactive)
COc1ccc(-c2[nH]c(-c3ccc(C)cc3)nc2SCC(=O)NCC2CCCO2)cc1 (centres undefined)	82% (inactive)
COC(=O)c1nc(C(=O)OC)c(C(=O)OC)nc1C(=O)OC	95% (inactive)
COc1ccc(NC(=O)C2=C(C)Nc3ncnn3C2c2ccccn2)cc1 (centres undefined)	81% (inactive)
CCOc1ccc(C(=O)Nc2cc(-c3nc4cc(OC)ccc4o3)ccc2C)cc1[N+](=O)[O-]	62% (inactive)
CCOc1ccc(CC(=O)NCCc2csc(-c3ccc(Cl)cc3)n2)cc1	67% (inactive)
CCN(CC)CCCNC(=O)CN1C(=O)COc2ccc(S(=O)(=O)N3CCC(C)CC3)cc21	101% (inactive)
COc1ccc2c(c1)N(C)/C(=C1/SC(=O)N(c3ccccc3)C1=O)S2	94% (inactive)
Cc1ccc(C2C=C(c3ccccc3)Nc3nc(NS(=O)(=O)c4ccccc4)nn32)cc1 (centres undefined)	68% (inactive)
O=C(Cc1csc2ccccc12)NCc1cccc(Br)c1	84% (inactive)
COc1ccc(C(=O)Nc2ccc(C(=O)OCc3cc(=O)n4nc(C5CC5)sc4n3)cc2)cc1	-1% (active)
CCN1CCN(C(=O)Cn2ncc3c4ccccc4n(Cc4c(C)cc(C)cc4C)c3c2=O)CC1	124% (inactive)
O=C(O)C(Cc1c[nH]c2ccccc12)Nc1ncnc2c1oc1ccccc12 (centres undefined)	76% (inactive)
Cc1ccc2c(c1)C(c1ccc(F)cc1)N(C(=O)c1ccc(S(=O)(=O)N3CCCCC3)cc1)CC(=O)N2 (centres undefined)	178% (inactive)
Cc1cc(C)cc(NC(=O)C2CCN(S(=O)(=O)c3cn(C)cn3)CC2)c1	98% (inactive)
CCn1nc(-c2ccccc2)c(-c2ccccc2)c(C(=O)Nc2ccccc2C(N)=O)c1=O	77% (inactive)
Cn1c(C(=O)NCc2ccccc2F)cc2oc3ccccc3c21	55% (inactive)

Compound	survival
COc1ccc(/C=C/c2nc(C#N)c(NC3CCCCC3)o2)cc1OC	36% (active)
CCN(CC)CCNC(=O)c1sc2nc3n(c(=O)c2c1C)CCCCC3	53% (inactive)
Cc1ccc(C)c(NC(=O)c2cc(S(=O)(=O)NCc3ccccc3)ccc2F)c1	71% (inactive)
CCOc1ccc(C(=O)Nc2ccc3oc(-c4cccc5ccccc45)nc3c2)cc1	60% (active)
CCOC(=O)c1c(S(=O)(=O)NCC(=O)N(C)Cc2ccccc2)c(C)n(C)c1C	89% (inactive)
O=C(/C=C/c1cn(CC(O)CN2CCCCCC2)c2ccccc12)c1ccccc1 (centres undefined)	49% (inactive)
CCOC(=O)COc1nc(C)c(Br)c(OC)n1	81% (inactive)
COc1ccc(-c2csc3ncnc(Nc4cccc(F)c4)c23)cc1	0% (active)
CCC(C(=O)NCc1ccco1)n1nc(C)c2c(C)n(-c3ccc(C)cc3)nc2c1=O (centres undefined)	73% (inactive)
COc1ccccc1C(=O)Nc1cccc(C(=O)OCc2cc(=O)n3c4c(sc3n2)CCCC4)c1	92% (inactive)
Cc1cccc(/C=N/NC(=O)c2ccccn2)c1O	5% (active)
O=c1c2cccnc2n(Cc2cccc(F)c2)c(=O)n1Cc1ccccc1Cl	91% (inactive)
COC(=O)c1ccc(OCC2c3cc(OC)c(OC)cc3CCN2C(=O)c2ccc(F)cc2)cc1 (centres undefined)	76% (inactive)
COc1ccccc1CNC(=O)c1ccc2c(c1)CCN2S(=O)(=O)c1ccccc1	43% (active)
CCc1ccccc1NC(=O)Nc1ccc2c(c1)N(CC)C(=O)c1ccccc1S2	41% (active)
CCOc1ccc(/C=C/c2nc(C#N)c(NC(C)CC)o2)cc1 (centres undefined)	68% (inactive)
CCOCCCN1C(=O)c2[nH]nc(-c3ccccc3O)c2C1c1ccc(CC)cc1 (centres undefined)	39% (active)
O=c1[nH]c(C2CCCNC2)nc2c1nnn2Cc1ccccc1 (centres undefined)	98% (inactive)
CC(NC(=O)c1cccc(NC(=O)c2nsc3ccccc23)c1)c1ccccc1 (centres undefined)	115% (inactive)
COc1cc(OC)cc(C(=O)Nc2cc(-c3nc4cccnc4s3)ccc2C)c1	43% (active)
Cc1ccc(NC(=O)c2nc(S(=O)(=O)Cc3ccc(F)cc3)ncc2Cl)cc1C	84% (inactive)
CCc1ccc(CSc2nc(-c3ccccc3F)nc3c2Cc2c(CO)cnc(C)c2O3)cc1	61% (inactive)
COc1ccc(Br)cc1C(=O)Nc1ccc(-c2nc3cc(Cl)ccc3o2)cc1	43% (active)

Compound	survival
COc1ccccc1C(=O)Nc1cc(-c2cccc(Br)c2)nn1-c1ccccc1	115% (inactive)
O=C(CSc1cn(CC(=O)N2CCCCC2)c2ccccc12)NCc1ccccc1Cl	74% (inactive)
COc1ccccc1CC(=O)Nc1ccc2nc(Nc3cccc(C(F)(F)F)c3)cc(C)c2c1	92% (inactive)
Cc1ccc(-c2nc(CSc3nnc(C)n4c3cc3occc34)c(C)o2)cc1	72% (inactive)
CCN1C(C(=O)c2ccccc2)=C(OC(=O)c2ccc(Cl)cc2)c2ccccc2S1(=O)=O	50% (inactive)
COc1cccc(CNC(=O)CCC(=O)N2CC(C)Sc3ccccc32)c1 (centres undefined)	51% (active)
CCc1ccccc1NC(=O)C1CCN(C2=NS(=O)(=O)C(c3ccc(C)c(C)c3)=C2C)CC1	80% (inactive)
Cc1cc(C)c(NS(=O)(=O)c2ccc(-c3cnc(C4CC4)o3)cc2)c(C)c1	99% (inactive)
OC1CN=C2C=CC=CN2C1 (centres undefined)	89% (inactive)
Cc1cc2c(cc1NS(=O)(=O)c1ccc(Br)cc1)n(C)c(=O)c(=O)n2C	109% (inactive)
O=C(Nc1ccc2oc(-c3cccnc3)nc2c1)c1cccc(Br)c1	62% (inactive)
CCc1c(C)nc2nc(-c3ccccc3)nn2c1NCc1ccc(C)cc1	-4% (active)
CCCC(=O)Nc1cccc(-c2nc3cc(C)c(C)cc3o2)c1C	57% (inactive)
CC(C)Oc1ccc(C(=O)N2CCC(c3nc4ccccc4s3)CC2)cc1	49% (inactive)
Clc1ccc(CCNC(c2ccc(Cl)cc2)c2nnc(-c3ccccc3)o2)cc1 (centres undefined)	98% (inactive)
COc1ccc(-c2nn3c(=O)cc(CN4CCN(C(=O)Nc5cc(C)ccc5C)CC4)nc3s2)cc1	99% (inactive)
CCOC(=O)c1c(NC(=O)COc2cccc(C)c2C)sc2c1CCC(CC)C2 (centres undefined)	59% (inactive)
CN(C)c1ccc(C(=O)Nc2c(C(=O)NC(C)(C)C)oc3ccccc23)cc1	57% (inactive)
CC1CCCCN1CCCNC(=O)c1[nH]c2ccccc2c1Sc1ccc(Cl)cc1 (centres undefined)	1% (active)
COc1ccc(CNC(=O)CCc2c(C)c3cc4c(C)coc4cc3oc2=O)cc1	75% (inactive)
